hcDAF12 agonist = activates DAF-12 receptor from parasite H. contortus | HEK293 hcDAF-12 lit1-tk-luc reporter, luminescence; 0% DMSO, 100% Δ7-dafachronic acid | activation, % at 6.8 µM | 370,000 tested, 1.4% active | AID 652067;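 active = activation above the mean of all tested compounds plus 3 SD, cut at about 5.5% in these data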
SMARCA2 activ = increases SMARCA2 function in MMTV reporter cells. MG213 cells, MMTV-luciferase reporter, dexamethasone, overnight. activation, % at 9.1 µM. 370,000 tested, 1% active. AID 652017; in the data active = activation above about 7.8%
DAX1 inh-1 = inhibits human nuclear receptor DAX1; HEK293 Gal4-DAX1 luciferase reporter, luminescence; 340,000 tested, 0.99% active; inhibition, % at 6.75 µM; P51843;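 active = inhibition above the mean over all tested compounds plus 3 SD, cut at about 4.2% in these data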;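 note: inhibition shows as a rise in luminescence from relieved DAX1 repression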
Target sequence (P51843 207-470 limits assumed): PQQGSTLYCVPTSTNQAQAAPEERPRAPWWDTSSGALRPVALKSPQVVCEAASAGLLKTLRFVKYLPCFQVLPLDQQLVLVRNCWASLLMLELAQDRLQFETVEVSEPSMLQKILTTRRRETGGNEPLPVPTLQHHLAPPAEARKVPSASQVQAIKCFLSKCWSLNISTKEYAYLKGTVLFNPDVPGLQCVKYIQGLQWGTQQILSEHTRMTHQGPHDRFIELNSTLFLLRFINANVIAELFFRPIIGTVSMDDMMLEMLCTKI
hgDAF-12 ag = agonists of H. glycines DAF-12 nuclear receptor. HEK293 GAL4-hgDAF12 UAS-luciferase reporter, agonist luminescence; normalized to butyrate control. activation, % at 6.8 µM. 370,000 tested, 1.8% active. AID 687014;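 active = activation above a cutoff set at the mean of all screened compounds plus 3 SD, cut at about 10% in these data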
DAX1 inh-2 = inhibitors of DAX1 repression of SF-1 activated StAR promoter; HEK293T StAR-luciferase reporter, SF-1/DAX-1 repression relief; inhibition, % at 6.8 µM; 370,000 tested, 1.1% active; AID 652010;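 active = inhibition above the mean over all tested compounds plus 3 SD, cut at about 3.6% in these data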;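 note: higher inhibition means more luminescence from relief of DAX-1 repression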
ssDAF12 agonist = S. stercoralis DAF-12 activation, primary screen. HEK293 ssDAF-12/GRIP1 lit1-tk-luc reporter, luminescence; % of 3 µM dafachronic acid response. activation, % at 6.8 µM. 370,000 tested, 1% active;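 active = activation above the mean over all tested compounds plus 3 SD, cut at about 0.9% in these data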
Each line names hits and unclear results; the compound was inactive in the other large screens. Compounds with a hit are over-represented: about 4.8% of the library has one in this group of screens.

Cc1ccc(S(=O)(=O)N(C)c2ccc(C(=O)NCCc3ccccc3)cc2)cc1	ssDAF12 agonist 0.9
Fc1cnc(N2CCc3ccccc32)nc1N1CCc2ccccc21	none
CCn1c(=O)c(C(=O)NNS(=O)(=O)c2ccc(Br)cc2)c(O)c2ccccc21	DAX1 inh-1 8.6
CN(C)c1ccc(Nc2ccc([N+](=O)[O-])cn2)cc1	DAX1 inh-1 5.4
CNC(=S)SCCOc1ccc(C)cc1	none
CC(=O)Nc1cccc(NC(=O)Nc2ccc(F)cc2F)c1	ssDAF12 agonist 1.3
CCCN1C(=S)c2ccccc2C1c1ccccc1 (centres undefined)	DAX1 inh-1 4.7, ssDAF12 agonist 1.3
COc1ccc(N2C(=O)C(CC(N)=O)N(NC(=O)CCc3ccccc3)C2=O)cc1 (centres undefined)	DAX1 inh-1 5.9
Cc1cc(C(=O)COc2cccc([N+](=O)[O-])c2)c(C)n1C1CC1	hgDAF-12 ag 13
Cn1c(=O)c(C(=O)NNC(=O)c2ccc(Br)cc2)c(O)c2ccccc21	DAX1 inh-1 4.5
COc1cc(OC)cc(C(=O)Nc2sc3c(c2C(N)=O)CCC3)c1	ssDAF12 agonist 1.1
O=C(CN(c1ccccc1)S(=O)(=O)c1ccccc1)Nc1ccccc1C(=O)NCc1ccco1	none
Cc1ccc(-n2nnc(-c3cccnc3Cl)n2)cc1	hgDAF-12 ag 12
Cc1csc(Nc2ccccc2)n1	none
CCC1(c2ccccc2)NC(=O)N(CC(=O)NCCN2C(=O)S/C(=C\c3cccnc3)C2=O)C1=O (centres undefined)	none
Cc1ccc(OCC(=O)Nc2cccc(O)c2)cc1C	hgDAF-12 ag 11
Cc1cccc(NC(=O)Nc2cc(C)cc(C)n2)c1	hgDAF-12 ag 13.2
CCOCC(=O)Nc1nc2ccc(OCC)cc2s1	hgDAF-12 ag 10.6
CCN(CC)c1ccc2cc(-c3nc4ccccc4n3C)c(=O)oc2c1	DAX1 inh-2 3.6, ssDAF12 agonist 1.0
COC(=O)NNC(=O)COc1ccc2ccccc2c1Br	none
O=C1c2cc([N+](=O)[O-])ccc2-c2ncccc21	none
COc1ccc2c(c1)c1nnc(SCC(=O)NC3CC3)nc1n2C	ssDAF12 agonist 1.7
COCCCNC(=O)C(=O)Nc1ccc2c(c1)N(S(=O)(=O)c1cccs1)CCC2	DAX1 inh-2 4.2
Cc1cnc(NC(=O)c2ccc3c(c2)OCCO3)s1	none
COc1cc(C(=O)NCCC(=O)NC2CCCCCCC2)cc(OC)c1OC	none
O=C(O)c1ccccc1/C=N/NC(=O)C1CCCC1	SMARCA2 activ 7.9
C[n+]1cn(/N=C/c2ccccc2)c2ccccc21	hcDAF12 agonist 5.8
CN(C)c1ccc(/C=C/C(=O)c2ccccc2O)cc1	DAX1 inh-1 5.8, hgDAF-12 ag 11
Cc1nn(CC(=O)N2CCCc3ccccc32)c(C)c1[N+](=O)[O-]	none
Nc1[nH]c(C(=O)c2ccccc2)c(-c2ccccn2)c1C(=O)c1c[nH]c2ccc(Br)cc12	none (no result: SMARCA2 activ, DAX1 inh-1, DAX1 inh-2)
CCc1nc(C)ccc1OCC(=O)N1CCc2c([nH]c3ccccc23)C1c1ccccn1 (centres undefined)	none
COc1ccc(CCNC(=O)C(=O)NCC2OCCN2S(=O)(=O)c2ccccc2)cc1 (centres undefined)	none
O=C(CNC(=O)c1ccc(Cl)cc1Cl)OCCOc1ccccc1	DAX1 inh-2 3.9
COc1ccc(CNC(=O)Cn2c(=O)n(CCC(=O)N3CCCCC3)c(=O)c3sccc32)cc1	none
Cn1c(=O)c2c(ncn2CC(=O)N2CCCCCC2)n(C)c1=O	none
COc1cccc(NC(=O)COC(=O)c2c(F)cccc2F)c1	none
Cc1ccc(S(C)(=O)=NC(=O)NC(=O)c2c(Cl)cccc2Cl)cc1 (centres undefined)	DAX1 inh-1 4.9
CC(C)Oc1ccc(CCc2n[nH]c(=S)n2-c2ccccc2)cc1	DAX1 inh-1 4.3
O=C(CCNC(=O)c1ccccc1Cl)Nc1ccc(Br)c(C(F)(F)F)c1	ssDAF12 agonist 19.4
Cc1cc(C)cc(OC(C)CCN2CCC(C(O)(c3ccccc3)c3ccccc3)CC2)c1 (centres undefined)	none (no result: DAX1 inh-1)
Cc1cccc(NC(=O)c2cc([N+](=O)[O-])ccc2Cl)c1O	hcDAF12 agonist 6.3
N=c1cc(C2(O)CCCCC2)n2c(nc3ccccc32)s1	hgDAF-12 ag 11, DAX1 inh-2 3.6
